Data: PubChem BioAssay AID1159580 (chemical genetic matrix, 2015)
Out of some 5,500 compounds screened, about 2,000 (36%) were called active. About 18% were inconclusive and are not listed. No stated cut-off is given here; in the data, active means normalized growth mostly below about 0.91 (no sharp cut-off); inconclusive means no clear call, values can overlap the other calls; inactive means mostly above about 0.92. The list shows a part of the results.

Assay: chemical genetic growth profiling, strain panel (AID 1159580);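 further: tested at 20 µM; growth read once vehicle control cultures reached saturation at 30 °C; 1 = growth at the plate median or of vehicle wells; lower values mean less growth of the strain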
Details: growth OD

Measured: normalized growth

C[N+](C)(C)CCOP(=O)([O-])OP(=O)(O)OC[C@H]1OC(n2ccc(N)nc2=O)[C@H](O)[C@@H]1O (some centres not stated)
inactive: S. cerevisiae deletion strains, locus YJR075W, strain HOC1, hits give low values 0.975 | S. cerevisiae deletion strains, locus YKL009W, strain mrt4, hits give low values 1.03 | S. cerevisiae deletion strains, locus YKL068W, hits give low values 0.991 | S. cerevisiae deletion strains, locus YKL085W, strain MDH1 (second series), hits give low values 1.02 | S. cerevisiae deletion strains, locus YKL085W, strain MDH1, hits give low values 1.02 | S. cerevisiae deletion strains, locus YKL160W, strain elf1, hits give low values 0.984 | S. cerevisiae deletion strains, locus YKL190W, strain CNB1, hits give low values 0.999 | S. cerevisiae deletion strains, locus YKR001C, strain vps1, hits give low values 1.01 | S. cerevisiae deletion strains, locus YKR026C, strain gcn3, hits give low values 0.979 | S. cerevisiae deletion strains, locus YKR091W, strain srl3, hits give low values 0.982 | S. cerevisiae deletion strains, locus YLL001W, strain dnm1, hits give low values 0.963 | S. cerevisiae deletion strains, locus YLL026W, hits give low values 0.985 | S. cerevisiae deletion strains, locus YLL041C, strain sdh2, hits give low values 0.98 | S. cerevisiae deletion strains, locus YLR027C, strain aat2, hits give low values 0.987 | S. cerevisiae deletion strains, locus YLR039C, strain RIC1, hits give low values 1.03 | S. cerevisiae deletion strains, locus YLR058C, strain SHM2, hits give low values 1 | S. cerevisiae deletion strains, locus YLR102C, strain apc9, hits give low values 1.01 | S. cerevisiae deletion strains, locus YLR113W, strain HOG1, hits give low values 0.978 | S. cerevisiae deletion strains, locus YLR221C, strain rsa3, hits give low values 1.01 | S. cerevisiae deletion strains, locus YLR258W, strain gsy2, hits give low values 0.999 | S. cerevisiae deletion strains, locus YLR262C, strain YPT6 (second series), hits give low values 0.98 | S. cerevisiae deletion strains, locus YLR262C, strain YPT6, hits give low values 0.993 | S. cerevisiae deletion strains, locus YLR268W, strain sec22, hits give low values 0.974 | S. cerevisiae deletion strains, locus YLR320W, strain mms22, hits give low values 1.01 | S. cerevisiae deletion strains, locus YLR330W, strain CHS5, hits give low values 1 | S. cerevisiae deletion strains, locus YLR342W, strain FKS1 (second series), hits give low values 1.05 | S. cerevisiae deletion strains, locus YLR342W, strain FKS1, hits give low values 0.974 | S. cerevisiae deletion strains, locus YLR357W, strain rsc2, hits give low values 0.994 | S. cerevisiae deletion strains, locus YLR370C, strain arc18, hits give low values 0.981 | S. cerevisiae deletion strains, locus YLR371W, strain rom2, hits give low values 1.01 | S. cerevisiae deletion strains, locus YLR384C, strain iki3, hits give low values 0.981 | S. cerevisiae deletion strains, locus YLR418C, strain cdc73, hits give low values 0.963 | S. cerevisiae deletion strains, locus YML016C, strain PPZ1, hits give low values 1 | S. cerevisiae deletion strains, locus YML032C, strain rad52, hits give low values 1.02 | S. cerevisiae deletion strains, locus YML120C, strain ndi1, hits give low values 0.999 | S. cerevisiae deletion strains, locus YML124C, strain tub3, hits give low values 1.01 | S. cerevisiae deletion strains, locus YMR058W, strain fet3, hits give low values 0.978 | S. cerevisiae deletion strains, locus YMR078C, strain ctf18, hits give low values 1 | S. cerevisiae deletion strains, locus YMR125W, strain sto1, hits give low values 0.994 | S. cerevisiae deletion strains, locus YMR129W, hits give low values 0.981 | S. cerevisiae deletion strains, locus YMR205C, strain PFK2, hits give low values 0.99 | S. cerevisiae deletion strains, locus YMR223W, strain ubp8, hits give low values 1.02 | S. cerevisiae deletion strains, locus YMR231W, strain pep5, hits give low values 0.989 | S. cerevisiae deletion strains, locus YMR263W, strain SAP30, hits give low values 0.983 | S. cerevisiae deletion strains, locus YMR307W, strain GAS1, hits give low values 1.04 | S. cerevisiae deletion strains, locus YNL067W, strain RPL9B, hits give low values 0.969 | S. cerevisiae deletion strains, locus YNL071W, strain lat1, hits give low values 0.991 | S. cerevisiae deletion strains, locus YNL128W, strain TEP1, hits give low values 0.943 | S. cerevisiae deletion strains, locus YNL153C, strain GIM3, hits give low values 0.985 | S. cerevisiae deletion strains, locus YNL183C, strain NPR1, hits give low values 0.964 | S. cerevisiae deletion strains, locus YNL209W, strain ssb2, hits give low values 1 | S. cerevisiae deletion strains, locus YNL233W, strain BNI4, hits give low values 0.994 | S. cerevisiae deletion strains, locus YNL248C, strain rpa49, hits give low values 1 | S. cerevisiae deletion strains, locus YNL250W, strain rad50, hits give low values 1 | S. cerevisiae deletion strains, locus YNL271C, strain bni1, hits give low values 0.995 | S. cerevisiae deletion strains, locus YNL298W, strain CLA4, hits give low values 1 | S. cerevisiae deletion strains, locus YNL307C, strain MCK1, hits give low values 1.02 | S. cerevisiae deletion strains, locus YNL322C, strain KRE1 (second series), hits give low values 0.975 | S. cerevisiae deletion strains, locus YNL322C, strain KRE1, hits give low values 0.998 | S. cerevisiae deletion strains, locus YNR049C, strain mso1, hits give low values 0.972 | S. cerevisiae deletion strains, locus YNR052C, strain pop2, hits give low values 1.02 | S. cerevisiae deletion strains, locus YOL006C, strain TOP1, hits give low values 1.04 | S. cerevisiae deletion strains, locus YOL012C, strain htz1 0.746 | S. cerevisiae deletion strains, locus YOL147C, strain pex11, hits give low values 1 | S. cerevisiae deletion strains, locus YOR001W, strain rrp6, hits give low values 0.988 | S. cerevisiae deletion strains, locus YOR061W, strain CKA2, hits give low values 1 | S. cerevisiae deletion strains, locus YOR069W, strain VPS5, hits give low values 1 | S. cerevisiae deletion strains, locus YOR070C, strain gyp1, hits give low values 0.998 | S. cerevisiae deletion strains, locus YOR080W, strain dia2, hits give low values 0.985 | S. cerevisiae deletion strains, locus YOR083W, strain WHI5, hits give low values 0.989 | S. cerevisiae deletion strains, locus YOR106W, strain vam3, hits give low values 0.982 | S. cerevisiae deletion strains, locus YOR136W, strain idh2, hits give low values 1 | S. cerevisiae deletion strains, locus YOR144C, strain elg1, hits give low values 1 | S. cerevisiae deletion strains, locus YOR184W, strain ser1, hits give low values 1.03 | S. cerevisiae deletion strains, locus YOR231W, strain MKK1, hits give low values 1 | S. cerevisiae deletion strains, locus YOR265W, strain rbl2, hits give low values 0.985 | S. cerevisiae deletion strains, locus YOR270C, strain vph1, hits give low values 0.98 | S. cerevisiae deletion strains, locus YOR290C, strain snf2, hits give low values 1.01 | S. cerevisiae deletion strains, locus YOR316C, strain cot1, hits give low values 1.01 | S. cerevisiae deletion strains, locus YPL051W, strain arl3, hits give low values 0.999 | S. cerevisiae deletion strains, locus YPL055C, strain LGE1, hits give low values 0.937 | S. cerevisiae deletion strains, locus YPL078C, strain atp4, hits give low values 0.976 | S. cerevisiae deletion strains, locus YPL106C, strain sse1, hits give low values 0.993 | S. cerevisiae deletion strains, locus YPL240C, strain hsp82, hits give low values 0.993 | S. cerevisiae deletion strains, locus YPL241C, strain CIN2, hits give low values 0.992 | S. cerevisiae deletion strains, locus YPL256C, strain CLN2, hits give low values 0.982 | S. cerevisiae deletion strains, locus YPR119W, strain clb2, hits give low values 0.993 | S. cerevisiae deletion strains, locus YPR141C, strain kar3, hits give low values 0.993 | S. cerevisiae deletion strains, locus YPR163C, strain tif3, hits give low values 1.01 | S. cerevisiae deletion strains, locus YPR167C, strain met16, hits give low values 0.992 | S. cerevisiae deletion strains, strain wtn01, hits give low values 0.987 | S. cerevisiae strains, strain wild type, hits give low values 0.972
